Active and inactive are the calls of the source. How the source made its calls: active means hit-call score of the fitted dose curve at least 0.9, where 1 is the maximum; inactive means score below 0.9.

A short description of the experiment: ATG_Ets_CIS: Attagene CIS-FACTORIAL HepG2 Assay for human Erythroblast Transformation Specific (ETS) (AID 2282941). The settings on record: HepG2 ETS cis-reporter transcription, actives raise or lower the signal. As to the method:
ATG_CIS is a cell-based, multiplexed-readout assay that uses HepG2, a human liver cell line, with measurements taken at 24 hours after chemical dosing in a 24-well plate.ATG_Ets_CIS is one of 52 assay component(s) measured or calculated from the ATG_CIS assay. It is designed to make measurements of mRNA induction, a form of inducible reporter, as detected with fluorescence intensity signals by Reverse transcription polymerase chain reaction (RT-PCR) and Capillary electrophoresis technology.Data from the assay component ATG_Ets_CIS was analyzed into 1 assay endpoint. This assay endpoint, ATG_Ets_CIS, was analyzed with bidirectional fitting relative to DMSO as the negative control and baseline of activity. Using a type of inducible reporter, measures of mRNA for gain or loss-of-signal activity can be used to understand the reporter gene at the transcription factor-level as they relate to the gene ETS1. Furthermore, this assay endpoint can be referred to as a primary readout, because this assay has produced multiple assay endpoints where this one serves a reporter gene function. To generalize the intended target to other relatable targets, this assay endpoint is annotated to the dna binding intended target family, where the subfamily is winged helix-turn-helix.
Human liver HepG2 cells are transiently transfected with multiple reporter transcription units (MRTUs) in 6-well plates using FuGene 6 reagent (Roche; 3 ml FuGene/1 mg DNA). The MRTU constructs are regulated by a cis-regulating element (promoter). […] A major difference between the CIS and TRANS system is that in CIS activities of endogenous TFs are measured, whereas the TRANS assay evaluates changes in activities of exogenous, chimeric NR-Gal4 proteins. […] At the end of 24 hour incubation, total RNA was isolated using TriZol reagent (Invitrogen). The isolated RNA is then reverse-transcribed using oligo(dT) primer and Mo-MLV reverse transcriptase (Invitrogen) with DNAse I (Ambion) treatment for 30 min. The one-tenth of the produced cDNA was amplified by PCR using Taq DNA polymerase (Invitrogen) and two reporter sequence-specific primers. The PCR products were fluorescently labeled by primer extension with 6-arboxyfluorescein (6-FAM) 5'-labeled reporter sequence-specific primer (2 min at 95 C, 20 s at 68 C and 10 min at 72 C) and these products were digested with 5U of HpaI (New England Biolabs) for 2h at 37 C. The fragments were purified using Qiaquick PCR columns (Qiagen), analyzed on an ABI 3130xL genetic analyzer (Applied Biosystems) with peak positions identified by using a set of X-rhodamine (ROX)-labeled MapMarker1000 molecular weight standards (BioVentures). The raw capillary electrophoresis data was processed using Attagraph software (Attagene).
Regarding `C=CN1CCCC1=O`, the outcome was inactive.
On the same count and under the same terms, the same measure for `CC(C)CC(C)O` (stereo not given): “inactive”; for `NC(=O)N(O)[C@@H]1COc2cc(OCc3ccccc3)ccc21`: “inactive”; for `CC1(C)C(=O)N(Cl)C(=O)N1Cl`: “inactive”.
On to `O=C1CN(N=Cc2ccc([N+](=O)[O-])o2)C(=O)N1`, for which the call was inactive.
On the same count and under the same terms, in the case of `Cn1c(=O)c2[nH]cnc2n(C)c1=O` it was “inactive”; in that of `O=c1[nH]cnc2c1ncn2[C@H]1CC[C@@H](CO)O1`, “inactive”; in that of `FC(F)=C(F)C(F)(F)C(F)(F)C(F)(F)C(F)(F)C(F)(F)C(F)(F)F`, “inactive”.
`CCCOc1ccc(S(=O)(=O)N2CCN(CC)CC2)cc1-c1nc2c(CC)n(Cc3ccccn3)nc2c(=O)[nH]1`: the compound was classed as inactive.
In the case of `O=C(O)CO`, the compound was classed as inactive.
Still for that read-out and setting: in the case of `O=C(O)[C@H](O)[C@@H](O)C(=O)O` it was “inactive”.
The same measure, in the same setting: the same measure for `OCC(CO)(CO)CO`: “inactive”; for `Cc1ccc(S(=O)(=O)NC(=O)NN2CCCCCC2)cc1`: “inactive”; for `O=C(O)c1cccc(C[C@@H]2COc3ccc(OCc4nc5cc(F)ccc5s4)cc3[C@@H]2O)c1`: “inactive”.
Same read-out and setting: in the case of `CCCCN1C(=O)[C@@H]([C@H](O)C2CCCCC2)NC(=O)C12CCN(Cc1ccc(Oc3ccc(C(=O)O)cc3)cc1)CC2` it was “inactive”; in that of `CNC(C)=O`, “inactive”; in that of `O=C(O)c1ccc2c(c1)nc(C(=O)NC1CCN(C3CC3)CC1)n2Cc1cc(-c2ccc(Cl)s2)on1`, “inactive”.
For `CCn1nc(C)c2c1C(=O)NCC(c1ccc(O)cc1)=N2`, the result was inactive.
The same measure, in the same setting: in the case of `CC(=O)c1ccccc1` it was “inactive”; in that of `CC(C)c1nnc2ccc(-c3ocnc3-c3cc(F)ccc3F)cn12`, “inactive”; in that of `CCCCCCCCN(C)C`, “inactive”.
For the compound `OC[C@H]1O[C@@H]2O[C@H]3[C@H](O)[C@@H](O)[C@@H](O[C@H]4[C@H](O)[C@@H](O)[C@@H](O[C@H]5[C@H](O)[C@@H](O)[C@@H](O[C@H]6[C@H](O)[C@@H](O)[C@@H](O[C@H]7[C@H](O)[C@@H](O)[C@@H](O[C@H]1[C@H](O)[C@H]2O)O[C@@H]7CO)O[C@@H]6CO)O[C@@H]5CO)O[C@@H]4CO)O[C@@H]3CO`, the outcome was inactive.
Still for that read-out and setting: in the case of `COc1cc2c(c(OC)c1OC)-c1ccc(OC)c(=O)cc1[C@@H](NC(C)=O)CC2` it was “inactive”.
Still for that read-out and setting: in the case of `C=CCc1cc(S(=O)(=O)c2ccc(O)c(CC=C)c2)ccc1O` it was “inactive”.
Take `CCN(CC)C(=S)SSC(=S)N(CC)CC`: the AC50 was 158 µM (active).
As for `FC(F)(F)COC(OCC(F)(F)F)OCC(F)(F)F`, the call was inactive.
Still for that read-out and setting: in the case of `c1ccc(C(O[C@@H]2CCCN(CCc3ccc4c(c3)OCO4)C2)c2ccccc2)cc1` it was “inactive”.
Still for that read-out and setting: in the case of `Cc1cccc(O)c1C` it was “inactive”.
With `O=S(=O)(O)c1ccc(N=Nc2c(O)ccc3cc(S(=O)(=O)O)ccc23)cc1`, the compound was called inactive.
Same read-out and setting: in the case of `OCCOCCOCCO` it was “inactive”.
The same measure, in the same setting: the same measure for `NC(=O)NN=Cc1ccc([N+](=O)[O-])o1`: “inactive”; for `FC(F)(F)C(F)(F)C(F)(F)C(F)(F)C(F)(F)C(F)(F)I`: “inactive”; for `Cn1cc[nH]c1=S`: “inactive”.
As to `Cc1nccn1-c1ccc(Sc2cccc(C3(C(N)=O)CCOCC3)c2)cc1`, the half-maximal activity concentration (AC50) was 4.05 µM (active).
Take `O=C(NO)C1(NS(=O)(=O)c2ccc(Oc3ccc(F)cc3)cc2)CCOCC1`: the compound was classed as inactive.
Turning to `NC(=O)N1c2ccccc2C=Cc2ccccc21`, the call was inactive.
In the case of `CCc1cccc(CC)c1N`, the compound was called inactive.
As to `NNC(=O)c1ccncc1`, the outcome was inactive.
The same measure, in the same setting: in the case of `CCCCCCCC1CCC(=O)O1` (stereo not given) it was “inactive”.
`CCCCOC(=O)c1ccccc1`: the call was inactive.

The values are drawn from PubChem BioAssay (EPA / NIEHS).
